Experimental data from PubChem BioAssay.
The source made the active and inactive calls.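 How the source made its calls: active means normalized viability below 100% at a tested concentration; inactive means the rest.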

Test: ovarian cancer cell viability with rucaparib, profiling panel, oncology-focused library, rucaparib conditional (AID 1508598)
Settings: patient-derived ovarian cancer cells, CellTiter-Glo viability, 144 h, hits give low values
[1] = at 0.000305 µM, OCI-C5x cells, with rucaparib 10 µM, 100% = cells with rucaparib alone
[2] = at 0.000305 µM, OCI-C5x cells, without rucaparib
[3] = at 0.000305 µM, OCI-P5x cells, with rucaparib 20 µM, 100% = cells with rucaparib alone
[4] = at 0.000305 µM, OCI-P5x cells, without rucaparib
[5] = at 0.00122 µM, OCI-C5x cells, with rucaparib 10 µM, 100% = cells with rucaparib alone
[6] = at 0.00122 µM, OCI-C5x cells, without rucaparib
[7] = at 0.00122 µM, OCI-P5x cells, with rucaparib 20 µM, 100% = cells with rucaparib alone
[8] = at 0.00122 µM, OCI-P5x cells, without rucaparib
[9] = at 0.00488 µM, OCI-C5x cells, with rucaparib 10 µM, 100% = cells with rucaparib alone
[10] = at 0.00488 µM, OCI-C5x cells, without rucaparib
[11] = at 0.00488 µM, OCI-P5x cells, with rucaparib 20 µM, 100% = cells with rucaparib alone
[12] = at 0.00488 µM, OCI-P5x cells, without rucaparib
[13] = at 0.0195 µM, OCI-C5x cells, with rucaparib 10 µM, 100% = cells with rucaparib alone
[14] = at 0.0195 µM, OCI-C5x cells, without rucaparib
[15] = at 0.0195 µM, OCI-P5x cells, with rucaparib 20 µM, 100% = cells with rucaparib alone
[16] = at 0.0195 µM, OCI-P5x cells, without rucaparib
[17] = at 0.0781 µM, OCI-C5x cells, with rucaparib 10 µM, 100% = cells with rucaparib alone
[18] = at 0.0781 µM, OCI-C5x cells, without rucaparib
[19] = at 0.0781 µM, OCI-P5x cells, with rucaparib 20 µM, 100% = cells with rucaparib alone
[20] = at 0.0781 µM, OCI-P5x cells, without rucaparib
[21] = at 0.313 µM, OCI-C5x cells, with rucaparib 10 µM, 100% = cells with rucaparib alone
[22] = at 0.313 µM, OCI-C5x cells, without rucaparib
[23] = at 0.313 µM, OCI-P5x cells, with rucaparib 20 µM, 100% = cells with rucaparib alone
[24] = at 0.313 µM, OCI-P5x cells, without rucaparib
[25] = at 1.25 µM, OCI-C5x cells, with rucaparib 10 µM, 100% = cells with rucaparib alone
[26] = at 1.25 µM, OCI-C5x cells, without rucaparib
[27] = at 1.25 µM, OCI-P5x cells, with rucaparib 20 µM, 100% = cells with rucaparib alone
[28] = at 1.25 µM, OCI-P5x cells, without rucaparib
[29] = at 5 µM, OCI-C5x cells, with rucaparib 10 µM, 100% = cells with rucaparib alone
[30] = at 5 µM, OCI-C5x cells, without rucaparib
[31] = at 5 µM, OCI-P5x cells, with rucaparib 20 µM, 100% = cells with rucaparib alone
[32] = at 5 µM, OCI-P5x cells, without rucaparib

Measured: viability

CC[C@]1(O)C[C@@H]2CN(CCc3c([nH]c4ccccc34)[C@@](C(=O)OC)(c3cc4c(cc3OC)N(C=O)[C@@H]3C45CCN4CC=C[C@](CC)([C@H]45)[C@H](OC(C)=O)[C@]3(O)C(=O)OC)C2)C1 (stereo partly specified)
active: [2] 99.3% | [3] 88.8% | [4] 86.4% | [6] 98.8% | [8] 90.1% | [12] 86.3% | [13] 88.9% | [14] 66.1% | [15] 70.6% | [16] 25.9% | [17] 45.1% | [18] 37.2% | [19] 51% | [20] 17.4% | [21] 42.3% | [22] 27.2% | [23] 56.1% | [24] 16.7% | [25] 34.8% | [26] 21.4% | [27] 51% | [28] 12.7% | [29] 41.7% | [30] 24.9% | [31] 50.9% | [32] 13.1%
inactive: [1] 113% | [5] 120% | [7] 102% | [9] 101% | [10] 103% | [11] 105%

Cc1[nH]c(C=C2C(=O)Nc3ccc(S(=O)(=O)Cc4c(Cl)cccc4Cl)cc32)c(C)c1C(=O)N1CCC[C@@H]1CN1CCCC1
inactive: [1] 124% | [2] 124% | [5] 122% | [6] 115% | [9] 116% | [10] 121% | [11] 105% | [12] 101% | [13] 107% | [14] 111% | [17] 106% | [18] 113% | [21] 123% | [22] 110% | [25] 122% | [26] 136% | [29] 109% | [30] 116%
active: [3] 74% | [4] 47.4% | [7] 87.5% | [8] 57.1% | [15] 93.6% | [16] 91.6% | [19] 96% | [20] 89.5% | [23] 93% | [24] 94.4% | [27] 90.6% | [28] 87% | [31] 1.25% | [32] 52.5%

C[C@H](O[C@H]1OCCN(Cc2n[nH]c(=O)[nH]2)[C@H]1c1ccc(F)cc1)c1cc(C(F)(F)F)cc(C(F)(F)F)c1
active: [29] 80.9% | [31] 36.6% | [32] 97.5%
inactive: [1] 106% | [2] 113% | [3] 100% | [4] 105% | [5] 111% | [6] 113% | [7] 109% | [8] 105% | [9] 122% | [10] 123% | [11] 110% | [12] 114% | [13] 108% | [14] 114% | [15] 115% | [16] 112% | [17] 117% | [18] 125% | [19] 117% | [20] 117% | [21] 116% | [22] 130% | [23] 112% | [24] 119% | [25] 120% | [26] 144% | [27] 117% | [28] 113% | [30] 147%
